In the library only some 32% were active in any assay of this set; here they are far more common.
PostGolgi yeast = growth inhibition of a yeast mutant, post-Golgi transport screen; hit rate 0.9% among 98,000; inhibition, % at 10 µM; post-Golgi transport phenotypic cell assay;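 also: yeast cells grown in 1536-well plates; yeast grown about 18 h at 30C before absorbance read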
PostGolgi ctrl = yeast control strain growth, post-Golgi counter-screen. inhibition, % at 10 µM. hit rate 5% among 98,000. efflux-deficient yeast background strain, growth absorbance A615, 16 h. AID 738
CYP2C9 inh = human CYP2C9 inhibition; AID 777; inhibition, % at 5 µM; CYP2C9 Supersomes, luciferin-H conversion, luminescence; hit rate 20% among 96,000; P11712;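 active = blocking of liver enzyme CYP2C9 beyond about 50% at 5 µM, limit read from the data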
CYP2C19 inh = human CYP2C19 inhibition. P33261. CYP2C19 Supersomes, luciferin-H EGE luminescence, 30 min. inhibition, % at 5 µM. hit rate 21% among 96,000. AID 778;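 active = CYP2C19 inhibition above a set limit at 5 µM in the primary screen, cut at about 50% in these data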;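 also: plate controls were negative control wells for no effect and 2.5 mM tranylcypromine positive control for full effect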
Target sequence (P33261 whole entry, looked up): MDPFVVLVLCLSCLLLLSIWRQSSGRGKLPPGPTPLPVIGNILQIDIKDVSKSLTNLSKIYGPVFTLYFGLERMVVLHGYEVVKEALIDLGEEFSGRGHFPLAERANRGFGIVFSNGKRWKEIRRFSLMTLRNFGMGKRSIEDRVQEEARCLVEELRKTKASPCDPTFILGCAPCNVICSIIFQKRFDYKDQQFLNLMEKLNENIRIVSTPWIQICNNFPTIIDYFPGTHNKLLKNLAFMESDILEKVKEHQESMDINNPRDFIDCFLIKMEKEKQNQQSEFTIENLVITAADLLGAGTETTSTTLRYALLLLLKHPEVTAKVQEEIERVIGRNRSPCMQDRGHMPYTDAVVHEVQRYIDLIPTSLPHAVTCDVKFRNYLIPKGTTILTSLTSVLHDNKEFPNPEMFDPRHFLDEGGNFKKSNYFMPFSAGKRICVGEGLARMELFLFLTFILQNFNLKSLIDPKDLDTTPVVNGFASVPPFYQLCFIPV
CYP2C9 activ = CYP2C9 (human) activation | activation factor at 5 µM | hit rate 1.4% among 96,000 | P11712 | recombinant CYP2C9, luciferin-H conversion, luminescence; hits give high values; factor 1 = untreated enzyme, 0 = blocked;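 active = activation factor of 2 or more for CYP2C9 at a 5 µM dose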;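 also: 0 = sulfaphenazole-blocked wells and 1 = vehicle-only wells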
CYP2C19 activ = increases human CYP2C19 enzyme activity. 96,000 tested, under 10 active. P33261. recombinant CYP2C19, luciferin-H EGE luminescence; hits give high values; 0 = fully inhibited enzyme, 1 = untreated enzyme. AID 1025. activation factor at 5 µM;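 active = activation factor of at least 2 at 5 µM in the primary screen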;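 also: 0 = wells with 2.5 mM tranylcypromine and 1 = vehicle-only wells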
* hit, by the source's call; . = not tested or not shown. Rule as the data show it, unless noted: active = inhibition above about 30%; inactive = the rest.

SMILES	PostGolgi yeast	PostGolgi ctrl	CYP2C9 inh	CYP2C19 inh	CYP2C9 activ	CYP2C19 activ
CC(C)(Oc1ccc(Cl)cc1)C(=O)Nc1ccncc1	12	20	97*	100*	0	0
Cc1onc(-c2ccccc2)c1C(=O)Nc1nc2c(s1)C(=O)CC(C)(C)C2	-11	15	54*	5	0.5	0.9
CCn1[nH]c(=O)c(=Nc2c(C)n(C)n(-c3ccccc3)c2=O)cc1-c1ccc(Cl)cc1	6	-4	41	4	0.6	1
COc1cc(S(=O)(=O)N(Cc2ccc(C)cc2)C2CCCCC2)ccc1-n1cnnn1	0	16	84*	86*	0.2	0.1
COc1cccc(N2CC34C=CC(O3)C(C(=O)O)C4C2=O)c1 (configuration not stated)	-9	0	10	-16	0.9	1.2
C=CCn1c(O)c(C(CC)=Nc2ccccc2NC(=O)CC)c(=O)[nH]c1=O	1	-2	60*	72*	0.4	0.3
O=c1c2cccc3c(N4CCOCC4)ccc(c32)c2nc3ccccc3n12	.	.	18	15	0.8	0.9
CC(C)OC(=O)c1nnn(-c2nonc2N)c1CN1CCc2ccccc2C1	1	47*	68*	13	0.3	0.9
Cc1nc(-c2ccc(C(=O)N3CCOCC3)cc2)cs1	9	8	-11	16	1.1	0.8
O=C(CN1CCN(c2ccccn2)CC1)Nc1cccc(C(F)(F)F)c1	0	3	48	38	0.5	0.6
COCCN1Cc2cccc(C(=O)NC(C)c3cccs3)c2C1=O (configuration not stated)	-4	0	28	63*	0.7	0.4
COc1ccc(NC(C#N)c2ccc(OC)cc2)cc1 (configuration not stated)	15	13	12	13	0.9	0.9
CCOC(=O)C1=C(C)C(c2ccccc2OC)NC(=S)N1 (configuration not stated)	-3	2	9	53*	0.9	0.5
COc1cc(NS(=O)(=O)c2ccc(OC)c(OC)c2)cc(OC)c1	0	2	74*	100*	0.3	0
CCOC(=O)N1CCC(NC(=O)C2CCN(S(=O)(=O)c3cnc[nH]3)CC2)CC1	4	3	-8	1	1.1	1
O=C(Nc1ccc(Cl)cc1)Nc1ccc2c(c1)N1CCN=C1S2	2	18	67*	42	0.3	0.6
Cc1ccc(-c2nc3ncccn3c2NC2CCCC2)o1	6	9	1	3	1	1
CSc1nnc(Cc2cc(=O)[nH]c(=O)[nH]2)n1-c1cc(C)ccc1C	-1	5	1	-1	1	1
CC(C)c1ccc(N2CCN(C(=O)c3ccccc3NC(=O)/C=C\C(=O)O)CC2)cc1	-2	4	1	-5	1	1
CCOc1ccc2[nH]c(=O)c(CN(CC3CCCN3CC)C(=O)NCc3ccccc3)cc2c1 (configuration not stated)	1	2	20	19	0.8	0.8
Cc1nn(C(C)CC(=O)O)c(C)c1Br (configuration not stated)	19	-5	-1	-9	1	1.1
CN1CCc2nc(NC(=O)c3cccc(S(=O)(=O)N4CCc5ccccc54)c3)sc2C1	6	-5	27	-2	0.7	1
c1ccc(-c2ccc(-c3nc(-c4ccncc4)no3)cc2)cc1	-4	9	72*	80*	0.3	0.2
COC(=O)CNC(=O)c1nn(-c2cccc(OC)c2)c(=O)c2ccccc12	4	12	16	3	0.8	1
CCN(C1CCCCC1)S(=O)(=O)c1ccc(S(=O)(=O)N2CCN(CCC#N)CC2)cc1	17	6	47	43	0.5	0.6
SMILES	PostGolgi yeast	PostGolgi ctrl	CYP2C9 inh	CYP2C19 inh	CYP2C9 activ	CYP2C19 activ
C=CCn1c(Cc2ccc(OC)cc2)nnc1SCc1nc2ccccc2c(=O)[nH]1	-5	-4	13	16	0.9	0.8
O=C(Nc1cc(C(F)(F)F)ccc1N1CCOCC1)c1ccco1	2	4	-14	-11	1.1	1.1
Cc1cc(C)c(C(=O)c2ccc(C(=O)NC(C)(C)C)cc2)c(C)c1	-3	6	20	30	0.8	0.7
CCC(c1nnnn1CCC(C)C)N1CCC(C(N)=O)CC1 (configuration not stated)	1	7	-7	-18	1.1	1.2
CS(=O)(=O)N(CC(=O)O)c1cc(Cl)cc(Cl)c1	-1	8	-14	-13	1.1	1.1
CC(OC(=O)c1cc2sccc2n1C)C(=O)NCc1ccco1 (configuration not stated)	12	11	79*	90*	0.2	0.1
CCN(CC)C(=O)COc1cc(C)cc2oc(=O)cc(-c3ccccc3)c12	-2	12	23	29	0.8	0.7
c1ccc(CN2CCN(c3nc4ccccc4n4cnnc34)CC2)cc1	-4	34*	22	36	0.8	0.6
CC(=O)NCCn1ccc2ccccc21	1	10	23	18	0.8	0.8
CCn1c2ccccc2c2nnc(SCC(=O)NC(CC(C)C)C(=O)OC)nc21 (configuration not stated)	2	3	21	96*	0.8	0
Cc1ccc(C)c(NC(=O)CSc2nnc(CSc3nc(C)cc(C)n3)n2Cc2ccco2)c1	-9	3	51*	34	0.5	0.7
COc1ccc(N2CCN(CCNC(=O)c3ccc(NC(=O)C4CCCO4)cc3)CC2)cc1 (configuration not stated)	-13	0	-10	0	1.1	1
Cc1ccc(OCn2c(=O)sc3ccccc32)cc1	6	6	38	56*	0.6	0.4
Cc1c(NC(=O)NC(C)N2C(=O)C3C4C=CC(C4)C3C2=O)c(=O)n(-c2ccccc2)n1C (configuration not stated)	6	15	-18	-16	1.2	1.2
C=CCn1c(N)c(C(=O)Nc2ccccc2)c2nc3ccccc3nc21	10	37*	-6	-7	1.1	1.1
Cc1ccc(-c2cc(C(F)F)n3ncc(C(=O)N4CCN(c5cccc(C)c5C)CC4)c3n2)cc1	24	10	68*	0	0.3	1
CC1CCCN(C(=O)Cn2nnc(-c3cccnc3)n2)C1 (configuration not stated)	0	17	-14	48	1.1	0.5
O=C(c1ccco1)N1CCC(c2nc(-c3ccccc3Cl)no2)CC1	5	14	57*	50	0.4	0.5
COC(=O)C1CSC(C(=O)OC)N1C(=O)Nc1c(C)cccc1C (configuration not stated)	-5	38*	6	42	0.9	0.6
Fc1ccccc1Cn1nnc2c(NCCc3ccccn3)ncnc21	5	8	2	34	1	0.7
O=C(CSc1nnc(-c2cnccn2)n1Cc1ccco1)Nc1ccc(Br)cc1	-7	12	59*	-3	0.4	1
